Assay results reported in paper PMC7862700, “An all-to-all approach to the identification of sequence-specific readers for epigenetic DNA modifications on cytosine”.

Legend:
Experiment in all cases: DAPPL (digital affinity profiling via proximity ligation, sequencing); 10 mM Tris-HCl pH 7.5, 50 mM NaCl, 1 mM DTT, 4% glycerol, room temperature, 30 min; GST-TFs on glutathione beads, 16-mer random dsDNA library, 0.1% formaldehyde crosslink after washing; high values mean tight binding
FEV = molecular target: T1, FEV (Homo sapiens, UniProt Q99581 1-238); details: protein: recombinant; tags: N-terminal GST; dsDNA, one strand shown
T1 sequence: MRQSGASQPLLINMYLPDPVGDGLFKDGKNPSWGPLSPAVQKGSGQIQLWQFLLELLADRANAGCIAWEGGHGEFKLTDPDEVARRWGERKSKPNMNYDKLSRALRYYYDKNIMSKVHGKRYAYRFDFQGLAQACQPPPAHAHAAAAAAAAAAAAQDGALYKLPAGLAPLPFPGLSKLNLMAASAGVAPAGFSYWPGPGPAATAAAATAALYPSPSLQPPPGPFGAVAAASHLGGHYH
In short: (§1)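 A tag-only sample was pooled with DNA-barcoded human transcription factors that had been expressed in yeast as GST fusions and captured on glutathione beads. The pools were incubated for 30 min at room temperature with 200 nmole of a random double-stranded 16-mer DNA library in Tris/NaCl/DTT/glycerol buffer, then washed, crosslinked with 0.1% formaldehyde, proximity-ligated (BsaI/T4 ligase, 1 h, 37 °C), PCR-amplified and sequenced on an Illumina NextSeq500. Binding signal is each hexamer's read frequency for a factor divided by its frequency for the tag-only sample.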

ETV5 = ETV5 (Homo sapiens, UniProt P41161 1-510); details: protein: recombinant; tags: N-terminal GST; dsDNA, one strand shown
In short: as §1

HSF1 = HSF1 (Homo sapiens, UniProt Q00613 1-529); details: protein: recombinant; tags: N-terminal GST; chain copies: 3; dsDNA, one strand shown
In short: as §1

SPIC = molecular target: T2, SPIC (Homo sapiens, UniProt Q8N5J4 1-248); details: protein: recombinant; tags: N-terminal GST; dsDNA, one strand shown
T2 sequence: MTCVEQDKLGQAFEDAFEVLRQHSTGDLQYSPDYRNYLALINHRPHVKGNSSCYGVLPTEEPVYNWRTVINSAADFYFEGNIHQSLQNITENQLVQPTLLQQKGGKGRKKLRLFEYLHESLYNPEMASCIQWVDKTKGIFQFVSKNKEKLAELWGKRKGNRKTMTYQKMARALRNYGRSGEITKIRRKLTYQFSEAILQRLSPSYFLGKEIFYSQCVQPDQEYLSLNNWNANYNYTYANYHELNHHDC
In short: as §1

ELF4 = ELF4 (Homo sapiens, UniProt Q99607 1-663); details: protein: recombinant; tags: N-terminal GST; dsDNA, one strand shown
In short: as §1

ELK4 = molecular target: T3, ELK4 (Homo sapiens, UniProt P28324-2 1-405); details: protein: recombinant; tags: N-terminal GST; dsDNA, one strand shown
T3 sequence: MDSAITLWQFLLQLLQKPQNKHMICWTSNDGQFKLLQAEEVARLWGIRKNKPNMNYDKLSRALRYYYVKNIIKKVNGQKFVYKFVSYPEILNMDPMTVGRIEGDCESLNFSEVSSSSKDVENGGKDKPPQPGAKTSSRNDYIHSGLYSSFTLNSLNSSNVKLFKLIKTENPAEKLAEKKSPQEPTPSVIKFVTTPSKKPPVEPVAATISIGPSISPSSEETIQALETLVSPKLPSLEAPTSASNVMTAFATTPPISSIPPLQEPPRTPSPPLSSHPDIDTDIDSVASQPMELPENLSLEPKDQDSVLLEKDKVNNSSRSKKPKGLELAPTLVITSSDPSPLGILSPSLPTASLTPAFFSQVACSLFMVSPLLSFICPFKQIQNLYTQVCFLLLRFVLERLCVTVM
In short: as §1

ETV2 = molecular target: T4, ETV2 (Homo sapiens, UniProt O00321 1-342); details: protein: recombinant; tags: N-terminal GST; dsDNA, one strand shown
T4 sequence: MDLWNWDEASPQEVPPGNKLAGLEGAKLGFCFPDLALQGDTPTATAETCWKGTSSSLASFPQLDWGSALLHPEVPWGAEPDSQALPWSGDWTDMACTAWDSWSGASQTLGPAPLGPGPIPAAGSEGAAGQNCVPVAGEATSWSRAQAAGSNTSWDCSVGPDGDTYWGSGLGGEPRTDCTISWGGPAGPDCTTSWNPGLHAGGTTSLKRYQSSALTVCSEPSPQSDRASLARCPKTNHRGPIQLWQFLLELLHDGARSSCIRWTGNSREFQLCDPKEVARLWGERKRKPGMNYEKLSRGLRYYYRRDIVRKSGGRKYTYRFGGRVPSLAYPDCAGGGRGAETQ
In short: as §1

ELF3 = molecular target: T5, ELF3 (Homo sapiens, UniProt P78545 1-371); details: protein: recombinant; tags: N-terminal GST; dsDNA, one strand shown
T5 sequence: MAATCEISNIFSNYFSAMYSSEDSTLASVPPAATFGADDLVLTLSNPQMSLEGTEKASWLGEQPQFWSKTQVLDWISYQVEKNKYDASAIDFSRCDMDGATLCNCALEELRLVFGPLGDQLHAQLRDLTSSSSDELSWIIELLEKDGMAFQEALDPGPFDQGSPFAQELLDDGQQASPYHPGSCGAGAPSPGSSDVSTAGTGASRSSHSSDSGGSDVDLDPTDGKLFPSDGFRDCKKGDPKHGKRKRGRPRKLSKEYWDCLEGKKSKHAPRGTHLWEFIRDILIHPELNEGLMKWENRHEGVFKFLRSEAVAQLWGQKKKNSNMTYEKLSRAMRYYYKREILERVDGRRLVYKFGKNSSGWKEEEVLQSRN
In short: as §1

CRX = CRX (Homo sapiens, UniProt O43186 1-299); details: protein: recombinant; tags: N-terminal GST; dsDNA, one strand shown
In short: as §1

ETV1 = ETV1 (Homo sapiens, UniProt P50549 1-477); details: protein: recombinant; tags: N-terminal GST; dsDNA, one strand shown
In short: as §1

Chain of CRX (O43186 whole entry): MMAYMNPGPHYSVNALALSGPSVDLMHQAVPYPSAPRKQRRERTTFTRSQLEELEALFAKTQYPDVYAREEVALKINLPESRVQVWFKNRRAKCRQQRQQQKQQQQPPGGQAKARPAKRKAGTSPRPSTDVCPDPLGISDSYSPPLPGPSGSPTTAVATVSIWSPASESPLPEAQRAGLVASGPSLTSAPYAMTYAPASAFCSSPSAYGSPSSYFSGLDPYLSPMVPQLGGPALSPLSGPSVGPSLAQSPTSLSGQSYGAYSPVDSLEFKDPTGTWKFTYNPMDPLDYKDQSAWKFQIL
Chain of ETV1 (P50549 whole entry): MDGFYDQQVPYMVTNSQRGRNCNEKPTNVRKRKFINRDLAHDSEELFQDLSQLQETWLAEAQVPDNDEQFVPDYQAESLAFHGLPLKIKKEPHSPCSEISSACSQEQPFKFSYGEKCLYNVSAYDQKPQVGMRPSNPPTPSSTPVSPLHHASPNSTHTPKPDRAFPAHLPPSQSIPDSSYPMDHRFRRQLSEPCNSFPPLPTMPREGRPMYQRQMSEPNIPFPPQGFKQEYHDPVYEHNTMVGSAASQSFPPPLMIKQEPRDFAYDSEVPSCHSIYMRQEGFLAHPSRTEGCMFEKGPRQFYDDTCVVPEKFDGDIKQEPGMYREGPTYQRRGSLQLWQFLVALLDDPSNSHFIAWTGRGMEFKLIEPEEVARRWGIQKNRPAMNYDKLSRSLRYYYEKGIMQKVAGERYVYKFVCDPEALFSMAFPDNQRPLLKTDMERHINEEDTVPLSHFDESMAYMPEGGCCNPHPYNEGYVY
Chain of HSF1 (Q00613 whole entry): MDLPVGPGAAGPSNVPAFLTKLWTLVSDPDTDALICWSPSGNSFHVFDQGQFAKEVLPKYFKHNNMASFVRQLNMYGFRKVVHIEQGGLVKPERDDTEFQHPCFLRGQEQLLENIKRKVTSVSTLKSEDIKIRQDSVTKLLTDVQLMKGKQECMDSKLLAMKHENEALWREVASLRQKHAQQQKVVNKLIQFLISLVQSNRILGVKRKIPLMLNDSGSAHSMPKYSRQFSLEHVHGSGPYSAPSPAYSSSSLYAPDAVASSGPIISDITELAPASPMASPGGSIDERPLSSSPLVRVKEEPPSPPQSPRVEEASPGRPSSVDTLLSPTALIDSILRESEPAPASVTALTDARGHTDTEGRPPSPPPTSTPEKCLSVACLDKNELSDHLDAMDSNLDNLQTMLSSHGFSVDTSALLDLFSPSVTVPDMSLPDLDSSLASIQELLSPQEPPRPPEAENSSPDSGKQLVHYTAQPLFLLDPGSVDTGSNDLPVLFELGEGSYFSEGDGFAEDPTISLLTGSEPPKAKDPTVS
Chain of ELF4 (Q99607 whole entry): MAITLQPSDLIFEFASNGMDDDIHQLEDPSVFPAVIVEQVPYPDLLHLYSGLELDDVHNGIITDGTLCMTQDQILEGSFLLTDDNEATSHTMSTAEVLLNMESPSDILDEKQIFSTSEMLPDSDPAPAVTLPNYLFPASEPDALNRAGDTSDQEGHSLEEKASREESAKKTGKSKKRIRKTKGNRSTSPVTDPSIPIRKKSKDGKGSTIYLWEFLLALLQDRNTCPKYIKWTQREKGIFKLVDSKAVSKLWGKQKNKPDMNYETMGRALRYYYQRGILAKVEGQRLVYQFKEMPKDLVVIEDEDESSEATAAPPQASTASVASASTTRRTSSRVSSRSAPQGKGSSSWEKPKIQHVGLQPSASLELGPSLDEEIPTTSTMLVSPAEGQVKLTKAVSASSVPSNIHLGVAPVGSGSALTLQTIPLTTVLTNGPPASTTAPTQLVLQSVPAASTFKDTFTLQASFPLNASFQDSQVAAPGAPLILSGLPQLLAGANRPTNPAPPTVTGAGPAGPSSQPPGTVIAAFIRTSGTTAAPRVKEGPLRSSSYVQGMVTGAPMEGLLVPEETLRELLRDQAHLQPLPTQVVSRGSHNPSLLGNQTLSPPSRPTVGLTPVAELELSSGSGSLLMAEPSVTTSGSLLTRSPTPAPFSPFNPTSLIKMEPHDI
Chain of ETV5 (P41161 whole entry): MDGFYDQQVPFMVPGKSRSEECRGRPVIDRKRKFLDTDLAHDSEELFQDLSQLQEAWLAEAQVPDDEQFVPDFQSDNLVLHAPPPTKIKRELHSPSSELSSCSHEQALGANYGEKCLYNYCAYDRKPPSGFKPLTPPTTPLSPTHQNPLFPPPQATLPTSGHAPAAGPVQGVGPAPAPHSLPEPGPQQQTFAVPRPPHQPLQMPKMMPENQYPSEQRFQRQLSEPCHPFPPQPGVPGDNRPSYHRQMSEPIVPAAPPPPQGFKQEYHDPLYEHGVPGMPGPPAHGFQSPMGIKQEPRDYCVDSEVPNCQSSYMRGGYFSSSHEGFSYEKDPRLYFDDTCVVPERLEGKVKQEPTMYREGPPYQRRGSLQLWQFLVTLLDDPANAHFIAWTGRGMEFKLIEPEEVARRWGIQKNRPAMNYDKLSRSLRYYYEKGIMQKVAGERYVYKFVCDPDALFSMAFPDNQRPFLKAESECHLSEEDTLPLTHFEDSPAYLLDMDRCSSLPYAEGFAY

Sequence | binding signal (FEV) | binding signal (ETV5) | binding signal (HSF1) | binding signal (SPIC) | binding signal (ELF4) | binding signal (ELK4) | binding signal (ETV2) | binding signal (ELF3) | binding signal (CRX) | binding signal (ETV1)
TACAAT | 1.29 fold enrichment (6-mer frequency, TF over GST control) | 1.3 fold enrichment (6-mer frequency, TF over GST control) | 1.32 fold enrichment (6-mer frequency, TF over GST control) | 1.25 fold enrichment (6-mer frequency, TF over GST control) | 1.26 fold enrichment (6-mer frequency, TF over GST control) | 1.47 fold enrichment (6-mer frequency, TF over GST control) | 1.31 fold enrichment (6-mer frequency, TF over GST control) | 1.36 fold enrichment (6-mer frequency, TF over GST control) | 1.44 fold enrichment (6-mer frequency, TF over GST control) | 1.33 fold enrichment (6-mer frequency, TF over GST control)
AATTTG | 1.39 fold enrichment (6-mer frequency, TF over GST control) | 1.25 fold enrichment (6-mer frequency, TF over GST control) | 1.26 fold enrichment (6-mer frequency, TF over GST control) | 1.41 fold enrichment (6-mer frequency, TF over GST control) | 1.26 fold enrichment (6-mer frequency, TF over GST control) | 1.34 fold enrichment (6-mer frequency, TF over GST control) | 1.16 fold enrichment (6-mer frequency, TF over GST control) | 1.32 fold enrichment (6-mer frequency, TF over GST control) | 1.33 fold enrichment (6-mer frequency, TF over GST control) | 1.28 fold enrichment (6-mer frequency, TF over GST control)
TAATGT | – | 1.14 fold enrichment (6-mer frequency, TF over GST control) | 1.19 fold enrichment (6-mer frequency, TF over GST control) | 1.21 fold enrichment (6-mer frequency, TF over GST control) | 1.11 fold enrichment (6-mer frequency, TF over GST control) | 1.19 fold enrichment (6-mer frequency, TF over GST control) | 1.08 fold enrichment (6-mer frequency, TF over GST control) | 1.04 fold enrichment (6-mer frequency, TF over GST control) | 1.5 fold enrichment (6-mer frequency, TF over GST control) | 1.16 fold enrichment (6-mer frequency, TF over GST control)
ATCGTT | – | 1 fold enrichment (6-mer frequency, TF over GST control) | 1.02 fold enrichment (6-mer frequency, TF over GST control) | 1.03 fold enrichment (6-mer frequency, TF over GST control) | 1.04 fold enrichment (6-mer frequency, TF over GST control) | 1.12 fold enrichment (6-mer frequency, TF over GST control) | 1.13 fold enrichment (6-mer frequency, TF over GST control) | 1.03 fold enrichment (6-mer frequency, TF over GST control) | 1.14 fold enrichment (6-mer frequency, TF over GST control) | 1.06 fold enrichment (6-mer frequency, TF over GST control)
